Reference: PubChem BioAssay (NCI)
Compounds without any hit were thinned out: in the full panel of roughly 83,000, 20% have a hit.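 Negative percent growth values reflect cell death: -40 means 40% of the cells present at the start died, and -100 means all died.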 Unmarked numbers belong to inactive results. Active and inactive are the calls of the source. The calls were made as follows: active = growth percent below 10; inactive = the rest.

What follows are compounds tested on A549/ATCC NSCLC (assay: NCI-60 one-dose screen, 48 h (100 = growth as untreated, 0 = no growth, -100 = all killed)). Details: 10 µM unless noted.

Question: For `C[C@H](c1nc2ccc(C#N)cc2[nH]1)[C@H]1CC[C@H]2[C@@H]3CCC4=CC(=O)CC[C@]4(C)[C@H]3CC[C@]12C`, which growth is on record?
Answer: 63.9%

Question: Which growth does the source give for `O=c1cc(C(F)(F)F)c2cc(-c3cc4ccccc4c(=O)o3)c(O)cc2o1` here?
Answer: 78.5%

Question: With `Nc1ccc(-c2ccncc2)cc1NC(=O)N1CCCC1` as the compound, how does the growth read?
Answer: 87.7%

Question: How did the growth turn out when `COc1cccc(-c2cn3nc(-c4cn(C)c5ccccc45)sc3n2)c1` was run?
Answer: 94.6%

Question: `CC(C)(C)c1ccc(S(=O)(=O)Oc2ccc(-c3sc4cc(OS(=O)(=O)c5ccc(C(C)(C)C)cc5)ccc4c3C(=O)c3ccc(OCCN4CCCCC4)cc3)cc2)cc1` was tested. Which growth did it give?
Answer: 87.4%

Question: For `CCN(CC)CCn1c2ccc(OC)cc2c2sc3cc(O)ccc3c(=O)c21`, which growth is on record?
Answer: 17.9%

Question: With `C=C1C(=O)O[C@H]2[C@H]1CC/C(COC(=O)NCc1ccc(Cn3c(=O)sn(-c4ccc(I)cc4)c3=O)cc1)=C\CC[C@@]1(C)O[C@@H]21` as the compound, how does the growth read?
Answer: 94.9%

Question: `O=C(Nc1nc(Cl)nc(Nc2ccc(N3CCOCC3=O)cc2)n1)c1ccc(Cl)s1` was tested. Which growth did it give?
Answer: 77.3%

Question: How did the growth turn out when `COc1cc(OC)c2c(=O)c3c(CC=C(C)C)cc(OC)c(O)c3oc2c1` was run?
Answer: 90.8%

Question: For `O=S(=O)(Nc1cc(Sc2nc3ccccc3s2)c(O)c2ccccc12)c1ccc2ccccc2c1`, which growth is on record?
Answer: 99.9%

Question: `Nc1cccc(-c2ccc(COc3ccc(CC4SC(=O)NC4=O)cc3)cc2)c1` (stereo not drawn) was tested. Which growth did it give?
Answer: 44.8%

Question: With `COc1ccc(-c2nc(SCC(=O)Nc3nc4ccc(C)cc4s3)[nH]c(=O)c2C#N)cc1OC` as the compound, how does the growth read?
Answer: 105%

Question: For `C=C1C(=O)O[C@@H]2C3C(=C(C)CC[C@@H]12)CC1O[C@]13C` (stereo partly drawn), which growth is on record?
Answer: 90.1% [6.75 µM]

Question: `COc1cccc(CNc2c3ccccc3nc3ccccc23)c1OC` was tested. Which growth did it give?
Answer: 30.3%

Question: With `Nc1c(Cl)cc(/C=C2\C=Cc3ccccc32)cc1Cl` as the compound, how does the growth read?
Answer: 92.7%

Question: How did the growth turn out when `CSc1ccc2c3c(n(C[C@H](O)CO)c(=O)c2c1)-c1ccccc1C3=O` was run?
Answer: 14.5%

Question: For `COc1cc(-c2ccc[nH]2)[nH]c1/C=C1\N=C(C)C(CC(=O)OCC(C)(C)C)=C1C`, which growth is on record?
Answer: -69.1% (active)

Question: With `Brc1ccc(Nc2nc(Nc3cnc4ccccc4c3)c3[nH]cnc3n2)cc1` as the compound, how does the growth read?
Answer: 79.6%

Question: With `CS(=O)(=O)Nc1cc(-c2ccc3ncnc(Nc4ccc(F)c(Cl)c4)c3c2)ccc1Cl` as the compound, how does the growth read?
Answer: 31.6%

Question: `CSc1ccc2c3c(n(CCCn4ccnc4)c(=O)c2c1)-c1ccccc1C3=O` was tested. Which growth did it give?
Answer: 47.9%

Question: Which growth does the source give for `O=C(/C=C/c1cn(-c2ccccc2)nc1-c1ccccc1)CCC(=O)NO` here?
Answer: 91.5%

Question: `O=C(/C=C/c1ccccc1)c1cccc2ccccc12` was tested. Which growth did it give?
Answer: 39%

Question: With `CCOC(=O)/C=C1\S/C(=N\Nc2cc(=O)[nH]c3ccc(Br)cc23)N(c2ccccc2)C1=O` as the compound, how does the growth read?
Answer: 103%

Question: With `CC(=O)c1ccc(-n2cc(CN3CCN(c4cc5c(cc4F)c(=O)c(C(=O)O)cn5C4CC4)CC3)nn2)cc1` as the compound, how does the growth read?
Answer: 89.8%

Question: How did the growth turn out when `CS(=O)(=O)Nc1cc(-c2ccc3ncnc(Nc4ccc(OCc5ccccn5)c(Cl)c4)c3c2)cnc1Cl` was run?
Answer: 11.8%

Question: Which growth does the source give for `COc1ccc2c(c1)c(-c1nc(-c3ccc4ccccc4c3)cs1)cn2C` here?
Answer: 82.6%

Question: `CCOC(=O)c1c(C)nc2ccccc2c1/C=C/c1ccc(F)cc1` was tested. Which growth did it give?
Answer: 57.7%

Question: `CC1(C)N=C(N)N=C(N)N1c1ccc(S(=O)(=O)Nc2nccs2)cc1` was tested. Which growth did it give?
Answer: 96.1%

Question: With `COC(=O)c1sccc1-c1cc(O)c(C(=O)Nc2ccccc2)s1` as the compound, how does the growth read?
Answer: 91.5%

Question: How did the growth turn out when `CCOC(=O)NC(=S)n1oc(=O)c2ccccc21` was run?
Answer: 103%

Question: Which growth does the source give for `O=C1CCC(C(=O)N/N=C/c2cc(F)ccc2F)N1` (stereo not drawn) here?
Answer: 97.6%

Question: For `COc1ccccc1/C=C/C(=O)Nc1ccc(F)cc1`, which growth is on record?
Answer: 92.9%

Question: For `COc1ccc(/C=N/Nc2c3ccccc3nc3ccccc23)cc1`, which growth is on record?
Answer: 96.5%

Question: With `O=[N+]([O-])c1ccccc1Sc1ccccc1[N+](=O)[O-]` as the compound, how does the growth read?
Answer: 87.2%

Question: `C[C@@H]1CN(c2cnc(C(=O)Nc3cc(F)cc4cccnc34)cn2)C[C@H](C)N1` was tested. Which growth did it give?
Answer: 94.6%

Question: For `CC1(C)CC[C@]23CC[C@]4(C)[C@H](CC[C@@H]5[C@@]6(C)C/C(=C/O)C(=O)C(C)(C)[C@@H]6CC[C@]54C)[C@H]2[C@H]1OC3`, which growth is on record?
Answer: 106%

Question: Which growth does the source give for `c1cc(OCCCCCOc2cccc(-c3nc4ccccc4[nH]3)c2)cc(-c2nc3ccccc3[nH]2)c1` here?
Answer: 13.9%

Question: `O=CN1N=C(c2cccc(Nc3ccnc4cc(Cl)ccc34)c2)CC1c1ccc(Cl)cc1` (stereo not drawn) was tested. Which growth did it give?
Answer: 34.3%

Question: How did the growth turn out when `COc1ccc(/C=C2\c3cc(OC)c(OC)c(OC)c3CC[C@@H]2O)cc1F` was run?
Answer: 16.7%

These compounds were tested on 786-0 renal in the same assay as above. Details: 10 µM unless noted.

Question: Which growth does the source give for `C[C@H](c1nc2ccc(C#N)cc2[nH]1)[C@H]1CC[C@H]2[C@@H]3CCC4=CC(=O)CC[C@]4(C)[C@H]3CC[C@]12C` here?
Answer: 67.4%

Question: For `O=c1cc(C(F)(F)F)c2cc(-c3cc4ccccc4c(=O)o3)c(O)cc2o1`, which growth is on record?
Answer: 80.2%

Question: `Nc1ccc(-c2ccncc2)cc1NC(=O)N1CCCC1` was tested. Which growth did it give?
Answer: 96.8%

Question: For `COc1cccc(-c2cn3nc(-c4cn(C)c5ccccc45)sc3n2)c1`, which growth is on record?
Answer: 104%

Question: Which growth does the source give for `CC(C)(C)c1ccc(S(=O)(=O)Oc2ccc(-c3sc4cc(OS(=O)(=O)c5ccc(C(C)(C)C)cc5)ccc4c3C(=O)c3ccc(OCCN4CCCCC4)cc3)cc2)cc1` here?
Answer: 89%

Question: Which growth does the source give for `CCN(CC)CCn1c2ccc(OC)cc2c2sc3cc(O)ccc3c(=O)c21` here?
Answer: 26.1%

Question: `C=C1C(=O)O[C@H]2[C@H]1CC/C(COC(=O)NCc1ccc(Cn3c(=O)sn(-c4ccc(I)cc4)c3=O)cc1)=C\CC[C@@]1(C)O[C@@H]21` was tested. Which growth did it give?
Answer: 75.2%

Question: `O=C(Nc1nc(Cl)nc(Nc2ccc(N3CCOCC3=O)cc2)n1)c1ccc(Cl)s1` was tested. Which growth did it give?
Answer: 108%

Question: With `COc1cc(OC)c2c(=O)c3c(CC=C(C)C)cc(OC)c(O)c3oc2c1` as the compound, how does the growth read?
Answer: 90.1%

Question: How did the growth turn out when `O=S(=O)(Nc1cc(Sc2nc3ccccc3s2)c(O)c2ccccc12)c1ccc2ccccc2c1` was run?
Answer: 111%

Question: With `Nc1cccc(-c2ccc(COc3ccc(CC4SC(=O)NC4=O)cc3)cc2)c1` (stereo not drawn) as the compound, how does the growth read?
Answer: 77.9%

Question: `COc1ccc(-c2nc(SCC(=O)Nc3nc4ccc(C)cc4s3)[nH]c(=O)c2C#N)cc1OC` was tested. Which growth did it give?
Answer: 105%

Question: Which growth does the source give for `C=C1C(=O)O[C@@H]2C3C(=C(C)CC[C@@H]12)CC1O[C@]13C` (stereo partly drawn) here?
Answer: 83.1% [6.75 µM]

Question: For `COc1cccc(CNc2c3ccccc3nc3ccccc23)c1OC`, which growth is on record?
Answer: 38.8%

Question: How did the growth turn out when `Nc1c(Cl)cc(/C=C2\C=Cc3ccccc32)cc1Cl` was run?
Answer: 102%

Question: With `CSc1ccc2c3c(n(C[C@H](O)CO)c(=O)c2c1)-c1ccccc1C3=O` as the compound, how does the growth read?
Answer: 27%

Question: How did the growth turn out when `COc1cc(-c2ccc[nH]2)[nH]c1/C=C1\N=C(C)C(CC(=O)OCC(C)(C)C)=C1C` was run?
Answer: -88.1% (active)

Question: `Brc1ccc(Nc2nc(Nc3cnc4ccccc4c3)c3[nH]cnc3n2)cc1` was tested. Which growth did it give?
Answer: 49.4%

Question: With `CS(=O)(=O)Nc1cc(-c2ccc3ncnc(Nc4ccc(F)c(Cl)c4)c3c2)ccc1Cl` as the compound, how does the growth read?
Answer: 50.3%

Question: For `CSc1ccc2c3c(n(CCCn4ccnc4)c(=O)c2c1)-c1ccccc1C3=O`, which growth is on record?
Answer: 20.4%

Question: How did the growth turn out when `O=C(/C=C/c1cn(-c2ccccc2)nc1-c1ccccc1)CCC(=O)NO` was run?
Answer: 97.3%

Question: For `O=C(/C=C/c1ccccc1)c1cccc2ccccc12`, which growth is on record?
Answer: 83.5%

Question: Which growth does the source give for `CCOC(=O)/C=C1\S/C(=N\Nc2cc(=O)[nH]c3ccc(Br)cc23)N(c2ccccc2)C1=O` here?
Answer: 86%

Question: How did the growth turn out when `CC(=O)c1ccc(-n2cc(CN3CCN(c4cc5c(cc4F)c(=O)c(C(=O)O)cn5C4CC4)CC3)nn2)cc1` was run?
Answer: 87.9%

Question: For `CS(=O)(=O)Nc1cc(-c2ccc3ncnc(Nc4ccc(OCc5ccccn5)c(Cl)c4)c3c2)cnc1Cl`, which growth is on record?
Answer: 22.2%

Question: With `COc1ccc2c(c1)c(-c1nc(-c3ccc4ccccc4c3)cs1)cn2C` as the compound, how does the growth read?
Answer: 75.4%

Question: For `CCOC(=O)c1c(C)nc2ccccc2c1/C=C/c1ccc(F)cc1`, which growth is on record?
Answer: 79.5%

Question: Which growth does the source give for `CC1(C)N=C(N)N=C(N)N1c1ccc(S(=O)(=O)Nc2nccs2)cc1` here?
Answer: 99.5%

Question: How did the growth turn out when `COC(=O)c1sccc1-c1cc(O)c(C(=O)Nc2ccccc2)s1` was run?
Answer: 106%

Question: Which growth does the source give for `CCOC(=O)NC(=S)n1oc(=O)c2ccccc21` here?
Answer: 111%

Question: How did the growth turn out when `O=C1CCC(C(=O)N/N=C/c2cc(F)ccc2F)N1` (stereo not drawn) was run?
Answer: 103%

Question: Which growth does the source give for `COc1ccccc1/C=C/C(=O)Nc1ccc(F)cc1` here?
Answer: 97.7%

Question: For `COc1ccc(/C=N/Nc2c3ccccc3nc3ccccc23)cc1`, which growth is on record?
Answer: 90.8%

Question: With `O=[N+]([O-])c1ccccc1Sc1ccccc1[N+](=O)[O-]` as the compound, how does the growth read?
Answer: 93.4%

Question: Which growth does the source give for `C[C@@H]1CN(c2cnc(C(=O)Nc3cc(F)cc4cccnc34)cn2)C[C@H](C)N1` here?
Answer: 60.6%

Question: With `CC1(C)CC[C@]23CC[C@]4(C)[C@H](CC[C@@H]5[C@@]6(C)C/C(=C/O)C(=O)C(C)(C)[C@@H]6CC[C@]54C)[C@H]2[C@H]1OC3` as the compound, how does the growth read?
Answer: 106%

Question: How did the growth turn out when `c1cc(OCCCCCOc2cccc(-c3nc4ccccc4[nH]3)c2)cc(-c2nc3ccccc3[nH]2)c1` was run?
Answer: 19.8%

Question: How did the growth turn out when `O=CN1N=C(c2cccc(Nc3ccnc4cc(Cl)ccc34)c2)CC1c1ccc(Cl)cc1` (stereo not drawn) was run?
Answer: 28.8%

Question: Which growth does the source give for `COc1ccc(/C=C2\c3cc(OC)c(OC)c(OC)c3CC[C@@H]2O)cc1F` here?
Answer: 34.7%
